# High-throughput results (PubChem BioAssay)
# Hits are enriched below; roughly 4.9% of the tested compounds scored in any of these assays.
# Mdm2 MdmX PPI: inhibitors of human Mdm2/MdmX interaction | SaOS-2 split-luciferase Mdm2/MdmX complementation, luminescence | actives 3% (n = 330,000) | O15151+Q00987 | inhibition, % at 8 µM;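 active = inhibition of at least 50% at 8 µM in the primary screen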
# Beta cell apopt: blocks beta cell apoptosis | actives 0.8% (n = 300,000) | AID 435005 | protection from apoptosis, % (test concentration not listed) | INS-1E cytokine-induced death, ATP luminescence, 48 h; percent of positive-control rescue, neutral wells zero;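 active = Every replicate reaches about 75%, or at least half do and their mean reaches it too, limit read from the data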;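 also: 0% = cytokine-treated negative control wells and 100% = positive control rescue; higher means more ATP so stronger rescue from cytokine killing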
# PP5 inh: inhibitors of human protein phosphatase 5 (PP5); P53041; purified PP5c, OMFP substrate fluorescence; inhibition, % at 6.7 µM; actives 0.18% (n = 320,000); AID 1987;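 active = inhibition above the campaign's mean inhibition across all tested compounds plus 3 SD, cut at about 9.5% in these data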;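 also: 0% = DMSO only and 100% = 100 µM cantharidin control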
# Target sequence (P53041 whole entry, looked up): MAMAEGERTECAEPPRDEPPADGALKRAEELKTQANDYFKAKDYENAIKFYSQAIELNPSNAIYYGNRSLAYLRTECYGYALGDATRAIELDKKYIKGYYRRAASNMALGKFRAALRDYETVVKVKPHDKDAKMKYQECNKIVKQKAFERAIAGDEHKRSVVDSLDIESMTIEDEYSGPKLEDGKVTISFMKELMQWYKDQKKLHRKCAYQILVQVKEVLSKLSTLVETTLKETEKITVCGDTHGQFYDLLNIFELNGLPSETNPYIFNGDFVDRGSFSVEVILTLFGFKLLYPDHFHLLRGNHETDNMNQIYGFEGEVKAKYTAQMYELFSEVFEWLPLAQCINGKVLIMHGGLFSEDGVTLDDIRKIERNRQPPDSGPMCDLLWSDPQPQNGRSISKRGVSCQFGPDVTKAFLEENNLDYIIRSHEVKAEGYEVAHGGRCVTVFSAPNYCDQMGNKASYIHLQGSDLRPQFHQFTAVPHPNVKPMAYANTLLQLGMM
# CSC inhib: blocks cancer stem cells; cancer stem cell-like cells viability, luminescence; inhibition, % at 7.5 µM; actives 1.1% (n = 300,000); in the data active = inhibition above about 75%; tested in HMLE shEcad cells
# PP1 inh: blocks human PP1-alpha phosphatase, a PP5 counter-screen. actives 0.9% (n = 320,000). AID 2235. P62136. inhibition, % at 6.7 µM. purified PP1alpha, OMFP fluorescence;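 active = inhibition above the mean inhibition of all tested compounds plus 3 SD, computed separately for each screening campaign, cut at about 15% in these data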
# Calb FLC: affects C. albicans growth with fluconazole | C. albicans CaCi-2 (fluconazole-resistant clinical isolate) + fluconazole, Alamar Blue growth, 48 h | growth inhibition, % (no concentration beside the values) | actives 0.57% (n = 300,000) | AID 1979;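 active = growth inhibition above about 58% in most replicates, limit read from the data, passing the limit was not always enough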;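 also: all wells also contain fluconazole at 8 µg/ml as a sub-toxic cotreatment; 0% = median of DMSO wells and 100% = median of geldanamycin control wells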
# Mdm2 MdmX conf: confirmation of human Mdm2/MdmX interaction inhibitors | Mdm2-MdmX binding, luminescent assay | inhibition, % at 8 µM | shares compounds with Mdm2 MdmX PPI | actives 55% (n = 10,000) | AID 489028; in the data active = inhibition above about 40%
# FLuc counter: counter-screen for Mdm2/MdmX inhibitors: full-length luciferase; shares compounds with Mdm2 MdmX PPI; SaOS-2 full-length luciferase counterscreen, luminescence; inhibition, % at 8 µM; actives 77% (n = 6,200);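 active = mean inhibition at 8 µM reaching about 37%, which flags the compound as non-specific, limit read from the data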;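 also: p53-null SaOS-2 cells with luciferase driven by a doxycycline-inducible promoter; compound on cells about two nights before reading with doxycycline added after day one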
# Active calls of the source: *; ? = inconclusive; · = not tested or not shown; + = active, no number.
SMILES,Mdm2 MdmX PPI,Beta cell apopt,PP5 inh,CSC inhib,PP1 inh,Calb FLC,Mdm2 MdmX conf,FLuc counter
Cn1ccnc1CN1CCCCC1C(=O)Nc1ccc(Oc2cccnc2)cc1 (stereo not drawn),51.0*,·,1.9,6.4,1.3,-2.0,73.7*,64.5*
Cc1cccc2c1-c1sc(C(=O)Nc3cccnc3)cc1CO2,16.8,-0.2,3.4,-4.9,3.9,-3.2,·,·
O=C(CN1CCN(c2ccc(C(F)(F)F)cn2)CC1)NCc1ccc2c(c1)OCO2,7.2,-2.8,0.2,-5.6,-2.6,-0.8,·,·
CC(C)(C)c1ccc(/C=N/NC(=O)Cc2c[nH]c3ccccc23)cc1,54.7*,-1.9,7.1,72.3,1.1,3.3,-32.4,·
COc1cccc(/C=C2\SC(=S)N(CCCC(=O)N3CCCC3)C2=O)c1,84.0*,-34.2,3.3,-1.3,4.2,-1.2,45.6*,35.0
CC(C)C(=O)NCc1cc(-c2ccccc2)no1,11.1,-0.9,-1.9,-6.5,-2.8,-17.0,·,·
CCOc1ccccc1Nc1cc(C)c2cccc(C)c2n1,-11.1,9.5,0.8,29.9,-2.8,5.8,·,·
CCCCCOC(=O)c1[nH]c2c(c1C)C(=O)CC(c1ccco1)C2 (stereo not drawn),64.6*,-3.4,-0.4,73.3,-7.5,-0.2,51.5*,88.6*
CCOc1ccc2nc(NC3=NC(C)(C)C=C(C)N3)nc(C)c2c1,71.6*,3.3,2.5,0.6,-1.2,-12.3,33.9,·
O=C1CN(C(=O)COC(=O)CCS(=O)(=O)c2ccccc2Cl)c2ccccc2N1,14.2,-6.5,·,-5.0,·,·,·,·
CCOc1ccc(C)cc1S(=O)(=O)n1cnc2ccccc21,51.6*,·,-2.9,59.3,2.0,-1.5,60.7*,44.7*
COc1cc(NC(=S)NC(=O)c2ccc(C(C)(C)C)cc2)ccc1NC(=O)c1cccs1,89.7*,20.3,0.9,71.1,-3.4,9.8,68.1*,27.7
O=C1c2ccccc2NC(c2ccc(Br)s2)N1O (stereo not drawn),53.8*,11.2,-0.8,9.7,1.8,1.7,62.0*,43.9*
O=c1c2cc(Br)ccc2[nH]c(=S)n1Cc1ccccc1,29.6,·,4.7,·,5.2,-7.3,·,·
COCCn1c(N/N=C(C)/C=C/c2ccccc2)nc2c1c(=O)[nH]c(=O)n2C,·,-8.3,0.3,-9.5,0.0,5.1,·,·
CCOC(=O)C(C)Oc1c(C(=O)OC)sc2ncccc12 (stereo not drawn),2.5,1.2,1.1,-3.3,-0.7,-1.0,·,·
CCc1ccc(C(=O)CCC(=O)Nc2ccc(OC)c(S(=O)(=O)N3CCCCC3)c2)cc1,9.3,-2.7,4.0,27.1,-0.1,·,·,·
COc1ccc2c3n(nc2c1)CCN=C3c1cc(Cl)c(N)c(Cl)c1,64.8*,16.4,5.0,39.9,0.4,·,62.2*,65.1*
CN(C)S(=O)(=O)c1ccc(C(=O)OCC(=O)Nc2ccc3c(c2)OCO3)cc1,1.6,-1.3,0.8,·,-4.8,·,·,·
COC(=O)c1nn(-c2ccccc2)c(Cl)c1/C=N/OCc1ccc(Cl)cc1Cl,57.7*,-7.3,-2.3,2.3,-2.9,-4.6,0.9,·
CCOc1ccccc1N1CCN(c2nc3ccccc3nc2C(C#N)C(=O)OC)CC1 (stereo not drawn),71.1*,-1.8,3.0,4.9,0.3,-0.9,14.2,·
C=CCC[C@@H](Cc1ccc(F)cc1)C(=O)OC[C@@H](NC(=O)[C@@H](CC=C)CC(=O)N(CCO)Cc1ccccc1)c1ccccc1,88.0*,1.2,·,·,·,·,9.2,·
COc1cccc2cc(C(=O)NCCN3CCOCC3)c(=O)oc12,-25.6,-2.6,3.5,-17.3,-3.7,-1.3,·,·
CCOc1cc(/C=N/NC(=O)N/N=C/c2ccc(O)c(OCC)c2)ccc1O,59.7*,42.3,0.4,58.9,-4.5,3.4,48.5*,80.6*
O=C(CCN1C(=O)CSc2ccccc21)Nc1ccc(OC(F)(F)F)cc1,3.3,7.9,3.3,21.7,1.9,·,·,·
SMILES,Mdm2 MdmX PPI,Beta cell apopt,PP5 inh,CSC inhib,PP1 inh,Calb FLC,Mdm2 MdmX conf,FLuc counter
Cc1ccccc1N=Nc1c(O)n(C)c2ccccc12,11.7,-4.6,0.4,-13.2,-3.2,6.3,·,·
O=C(Nc1ccccc1)Nc1sccc1-c1nc2ccccc2s1,19.2,7.6,1.1,19.5,-3.1,-2.6,·,·
CC(C)(C)CN1CCNC(=O)C1CC(=O)N1CCN(c2ccccc2)CC1 (stereo not drawn),-22.4,-2.8,-1.2,·,2.4,1.4,·,·
Cc1c(Cc2ccccc2)c(=O)n2c([nH]c3ccccc32)c1C#N,61.3*,53.4,4.7,42.3,3.3,29.3,41.6*,57.2*
O=C1CN(C(=O)c2cccc(Br)c2)c2ccccc2N1,53.0*,1.2,0.4,34.7,-0.3,8.2,61.5*,51.6*
COc1ccc(OC)c(NC(=O)COC(=O)c2c3c(nc4ccccc24)CCCC3)c1,84.6*,17.5,7.5,54.3,6.0,0.8,63.3*,56.7*
CN1CCN(c2c(/C=N/O)c3ccccc3n2C)CC1,-15.8,1.8,-2.4,-5.2,-1.7,-1.4,·,·
CN(CC(=O)Nc1cccc(F)c1)C(=O)c1ccccc1OCCOc1ccccc1,14.2,-4.2,2.1,-11.4,0.3,13.0,·,·
O=C(Nc1ccc(Cl)c(Cl)c1)Nc1ccon1,56.5*,11.4,2.8,47.3,-1.2,70.8,65.7*,56.1*
C/C(=N/NC(=O)CNC(=O)c1ccccn1)c1ccccc1,8.7,-5.6,2.0,5.6,-3.9,35.2,·,·
O=C(NC(=S)Nc1ccc(NC(=O)c2cccs2)cc1)c1cc2ccccc2o1,52.4*,6.1,1.1,23.0,1.6,-6.9,30.4,·
O=C(N/N=C/c1ccc([N+](=O)[O-])o1)c1cc(-c2cccc(Br)c2)nc2ccccc12,50.4*,1.9,5.2,5.2,16.5*,28.9,35.7,·
Brc1ccccc1-c1nnc2sc(-c3ccc4c(c3)OCCO4)nn12,51.0*,9.1,2.6,52.2,5.5,62.0,62.4*,61.0*
COc1cc(/C=N/NC(=O)C(N)=O)ccc1OCC(=O)N1C(C)CCCC1C (stereo not drawn),-4.6,0.7,1.9,-6.6,-1.9,15.5,·,·
C=CCNC(=S)N/N=C(\C)c1ccccn1,91.4*,93.4*,-0.9,113.6*,-2.7,115.1*,63.8*,31.6
Cc1ccc(C2C3=C(CC(C)(C)CC3=O)OC3=C2C(=O)CC(C)(C)C3)cc1,22.9,-10.1,-2.0,-1.4,6.6,?,·,·
[O-][n+]1cccc2c(Br)cc(Br)c(O)c21,50.6*,6.9,4.0,8.0,4.0,109.1*,24.6,·
